# Laboratory results as given in the supplement of paper PMC9135407.
# Several values for one entry are separate records, joined by “and”; a condition that tells them apart may be missing. Identical values can stand only once. Counter-ions that a name gives are not always drawn. The whole screen tested about 5,800 compounds, of which about 620 (11%) showed activity. Shown is part of a subset that was picked to be rich in actives. Values without a mark were called inactive.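 Rule for the calls: active = score above a cut-off or among the top three wells of a plate; in these data no inactive exceeds 0.85.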
# Tested on: primary human hepatic stellate cells (donor 1)
# Assay: scaled lipid accumulation score (0 = DMSO-like, 1 = nortriptyline-like); higher = stronger HSC inactivation (lipid re-accumulation), active = hit call of the paper
# Details: 48 h
# [1] = library stock concentration: 1 mM
# [2] = library stock concentration: 3.33 mM
# [3] = library stock concentration: 10 mM
# [4] = library stock concentration: 80 uM
# [5] = library stock concentration: 400 uM
# [6] = library stock concentration: 2 mM
# [7] = library stock concentration: 4.7 mM
structure (smiles),measurement,setting,value
CC(Cc1ccc(O)c(O)c1)C(C)Cc1ccc(O)c(O)c1 (stereo not drawn) [Nordihydroguaiaretic Acid],scaled lipid accumulation score,[1],0.042
COc1ccc(-n2c(C)c([N+](=O)[O-])c3ccc(O)cc32)cc1,scaled lipid accumulation score,[2],0.252
same,scaled lipid accumulation score,[3],0.703
O/N=C/c1ccc(-c2ccc(O)c(F)c2)c(Cl)c1O,scaled lipid accumulation score,[3],0.02
COc1ccc([C@H]2CNC(=O)C2)cc1OC1CCCC1 [(S)-(+)-Rolipram],scaled lipid accumulation score,[3],≤ -0.006
C[C@H](N)C(=O)CCCCCC(=O)O [KAPA (hydrochloride)],scaled lipid accumulation score,[1],0.007
O=C1[C@H](Cc2ccc(O)cc2)N2C(=O)CCN(C(=O)NCc3ccccc3)[C@H]2CN1Cc1cccc2ccccc12,scaled lipid accumulation score,[2],≤ 0
same,scaled lipid accumulation score,[3],0.29
CC(=Cc1ccc(C(=O)O)cc1)c1ccc2c(c1)C(C)(C)CCC2(C)C,scaled lipid accumulation score,[1],≤ -0.021
same,scaled lipid accumulation score,[3],≤ 0
CC(=Cc1ccc(C(=O)O)cc1)c1ccc2c(c1)C(C)(C)CCC2(C)C [TTNPB (Arotinoid Acid)],scaled lipid accumulation score,[2],≤ 0
same,scaled lipid accumulation score,[3],≤ -0.001
CCCCCCCCCC(=O)N[C@@H](Cc1c[nH]c2ccccc12)C(=O)N[C@@H](CC(N)=O)C(=O)N[C@@H](CC(=O)O)C(=O)N[C@@H]1C(=O)NCC(=O)N[C@@H](CCCN)C(=O)N[C@@H](CC(=O)O)C(=O)N[C@H](C)C(=O)N[C@@H](CC(=O)O)C(=O)NCC(=O)N[C@H](CO)C(=O)N[C@@H]([C@H](C)CC(=O)O)C(=O)N[C@@H](CC(=O)c2ccccc2N)C(=O)O[C@@H]1C [DAPTOMYCIN (5 millimolar/DMSO)],scaled lipid accumulation score,[3],≤ 0
CC(C)c1nn(-c2c(Cl)cccc2Cl)c2nc(Cc3ccc(OCCO)cc3)[nH]c(=O)c12,scaled lipid accumulation score,[4],0.074
same,scaled lipid accumulation score,[5],0.071
same,scaled lipid accumulation score,[6],0.275
same,scaled lipid accumulation score,[3],0.136
O=[N+]([O-])c1ccccc1S(=O)(=O)NCC1CCC(CNCC2CCc3ccccc3C2)CC1 (stereo not drawn) [NTNCB hydrochloride],scaled lipid accumulation score,[3],0.622
NC(=O)N/N=C/c1ccc(Oc2ccc(F)cc2)cc1,scaled lipid accumulation score,[3],0.015
C#C[C@]1(O)CC[C@H]2[C@@H]3CCc4cc(O)ccc4[C@H]3CC[C@@]21C [Ethinyl Estradiol],scaled lipid accumulation score,[2],≤ 0
same,scaled lipid accumulation score,[3],0.277
C#C[C@]1(O)CC[C@H]2[C@@H]3CCC4=Cc5oncc5C[C@]4(C)[C@H]3CC[C@@]21C [Danazol],scaled lipid accumulation score,,0.447
same,scaled lipid accumulation score,library stock concentration: 5.9 mM,0.204 and 0.103
same,scaled lipid accumulation score,[3],≤ 0
C#C[C@]1(O)CC[C@H]2[C@@H]3CCc4cc(O)ccc4[C@H]3CC[C@@]21C [Ethinyl estradiol],scaled lipid accumulation score,library stock concentration: 6.7 mM,0.516
same,scaled lipid accumulation score,[3],≤ 0
C#C[C@]1(O)CC[C@H]2[C@@H]3CCC4=Cc5oncc5C[C@]4(C)[C@H]3CC[C@@]21C,scaled lipid accumulation score,[3],0.336
C#C[C@]1(O)CC[C@H]2[C@@H]3CCC4=Cc5oncc5CC4(C)[C@H]3CCC21C (stereo partly drawn) [Danazol],scaled lipid accumulation score,[3],0.915 (active)
C#C[C@]1(O)CC[C@H]2[C@@H]3CCc4cc(O)ccc4[C@H]3CC[C@@]21C,scaled lipid accumulation score,[3],0.186
CC(C)NCCN(C(C)C)S(=O)(=O)c1ccc(Cl)cc1Cl,scaled lipid accumulation score,[3],0.722
CCCCc1oc2ccccc2c1C(=O)c1cc(I)c(OCCN(CC)CC)c(I)c1 [Amiodarone HCl],scaled lipid accumulation score,[2],0.394
CCCCc1oc2ccccc2c1C(=O)c1cc(I)c(OCCN(CC)CC)c(I)c1.Cl [Amiodarone hydrochloride],scaled lipid accumulation score,[3],1.04 (active)
CCCCc1cc2ccccc2c(OCCN(C)C)n1 [Dimethisoquin hydrochloride],scaled lipid accumulation score,,0.71
CCc1oc2ccccc2c1C(=O)c1cc(Br)c(O)c(Br)c1 [Benzbromarone],scaled lipid accumulation score,,0.013
same,scaled lipid accumulation score,[2],≤ 0
same,scaled lipid accumulation score,[7],≤ 0
same,scaled lipid accumulation score,[3],≤ -0.001
CCCCc1oc2ccccc2c1C(=O)c1cc(I)c(OCCN(CC)CC)c(I)c1,scaled lipid accumulation score,library stock concentration: 7.3 mM,0.281
same,scaled lipid accumulation score,library stock concentration: 9.5 mM,1.34 (active)
CCCCc1oc2ccccc2c1C(=O)c1cc(I)c(OCCN(CC)CC)c(I)c1.Cl [Amiodarone HCl],scaled lipid accumulation score,[3],1.27 (active)
CCCCc1oc2ccc(NS(C)(=O)=O)cc2c1C(=O)c1ccc(OCCCN(CCCC)CCCC)cc1 [Dronedarone HCl],scaled lipid accumulation score,[2],0.642
same,scaled lipid accumulation score,[3],0.263
CCCCc1oc2ccccc2c1C(=O)c1cc(I)c(OCCN(CC)CC)c(I)c1 [Amiodarone hydrochloride],scaled lipid accumulation score,,0.445
same,scaled lipid accumulation score,library stock concentration: 2.9 mM,0.417
CCCCc1oc2ccccc2c1C(=O)c1cc(I)c(OCCN(CC)CC)c(I)c1 [Amiodarone],scaled lipid accumulation score,library stock concentration: 3.1 mM,0.438
CCc1oc2ccccc2c1C(=O)c1cc(Br)c(O)c(Br)c1,scaled lipid accumulation score,[3],≤ 0
NC(=O)c1cc[n+](CC2=C(C(=O)O)N3C(=O)[C@@H](NC(=O)C(c4ccccc4)S(=O)(=O)[O-])[C@H]3SC2)cc1 (stereo partly drawn) [Cefsulodin sodium salt hydrate],scaled lipid accumulation score,[3],0.04
NC(=O)c1ccc2nc(-c3ccc(Oc4ccc(Cl)cc4)cc3)[nH]c2c1 [Chk2 Inhibitor II],scaled lipid accumulation score,[2],≤ 0
CCCCCCCCCCCCC/C=C/[C@@H](O)[C@H](CO)NCCCCCCCC [C-8 Ceramine],scaled lipid accumulation score,[1],0.054
CCCCCCCCCCCCC/C=C/[C@@H](O)[C@H](CO)NCCCCCCCC [C8 Ceramine],scaled lipid accumulation score,[1],0.067
CCCCCC(O)C=CC1C(O)CC(O)C1CC=CCCCCOC (stereo not drawn) [Prostaglandin F2.alpha. Alcohol methyl ether],scaled lipid accumulation score,[1],≤ 0
Cc1nc2c(-c3cnc(N)nc3)nc(N3CCOCC3)nc2n1C(C)C,scaled lipid accumulation score,[2],0.019
same,scaled lipid accumulation score,[3],≤ -0.001
"Nc1ccc2c3c(cccc13)C(=O)NC2=O [4-Amino-1,8-naphthalimide] [listing 1 of 2 here]",scaled lipid accumulation score,library stock concentration: 23.6 mM,0.762
O=C1NC(=O)C(c2c[nH]c3ccccc23)=C1c1c[nH]c2ccccc12 [Bisindolylmaleimide IV],scaled lipid accumulation score,[1],≤ 0
same,scaled lipid accumulation score,[2],0.045
"Nc1ccc2c3c(cccc13)C(=O)NC2=O [4-Amino-1,8-naphthalimide] [listing 2 of 2 here]",scaled lipid accumulation score,[3],0.886 (active)
CC(C)C[C@H](NP(=O)(O)O[C@@H]1O[C@@H](C)[C@H](O)[C@@H](O)[C@H]1O)C(=O)N[C@@H](Cc1c[nH]c2ccccc12)C(=O)O [Phosphoramidon Disodium Salt],scaled lipid accumulation score,[2],≤ -0.009
same,scaled lipid accumulation score,[3],≤ 0
Cc1cc(CN2CCN(c3c(Br)cnc4nc(-c5ccc(N6CCN(C)CC6)cc5)[nH]c34)CC2)no1,scaled lipid accumulation score,[3],0.471
Cc1cc(CN2CCN(c3c(Br)cnc4[nH]c(-c5ccc(N6CCN(C)CC6)cc5)nc34)CC2)no1,scaled lipid accumulation score,[2],0.857 (active)
O=C(Nc1ccc(I)cc1)NC1CCCCC1,scaled lipid accumulation score,[3],0.938 (active)
O=C(Nc1ccccc1)Nc1ccc(-c2ccc(C(=O)[C@@H]3CCC[C@H]3C(=O)O)cc2)cc1,scaled lipid accumulation score,[2],≤ 0
same,scaled lipid accumulation score,[3],≤ 0
CC(=O)c1ccc(S(=O)(=O)NC(=O)NC2CCCCC2)cc1 [Acetohexamide],scaled lipid accumulation score,,≤ 0
same,scaled lipid accumulation score,library stock concentration: 6.2 mM,≤ 0
same,scaled lipid accumulation score,[3],0.116
CCCCCC/C=C\CCCCCCCC(=O)OCC [Palmitoleic Acid ethyl ester],scaled lipid accumulation score,[1],≤ 0
COc1ccc(CCn2nnnc2C2(c3ccc(C)cc3)CC2)cc1 [Mephetyl tetrazole],scaled lipid accumulation score,[3],≤ -0.07
COC(=O)C(C)c1ccc(C(=O)c2cccs2)cc1 (stereo not drawn) [Suprofen methyl ester],scaled lipid accumulation score,[3],≤ 0
Cc1scc2c1N(C(=O)CN1CCN(C)CC1)c1ccccc1NC2=O [Telenzepine 2HCl],scaled lipid accumulation score,library stock concentration: 5.4 mM,0.006
"COC(=O)c1ccc2c(c1)NC(=O)/C2=C(\Nc1ccc(N(C)C(=O)CN2CCN(C)CC2)cc1)c1ccccc1 [Intedanib  (BIBF 1120, Vargatef) (2 mM)]",scaled lipid accumulation score,[6],0.838
"COC(=O)c1ccc2c(c1)NC(=O)/C2=C(\Nc1ccc(N(C)C(=O)CN2CCN(C)CC2)cc1)c1ccccc1 [Intedanib (BIBF 1120, Vargatef) (10 mM)]",scaled lipid accumulation score,[3],1.51 (active)
Cc1scc2c1N(C(=O)CN1CCN(C)CC1)c1ccccc1NC2=O [Telenzepine dihydrochloride],scaled lipid accumulation score,,≤ 0
same,scaled lipid accumulation score,[3],0.052 and 0.027
COC(=O)c1ccc2c(c1)NC(=O)C2=C(Nc1ccc(N(C)C(=O)CN2CCN(C)CC2)cc1)c1ccccc1,scaled lipid accumulation score,[3],0.976 (active)
COC(=O)c1ccc2c(C(=Nc3ccc(N(C)C(=O)CN4CCN(C)CC4)cc3)c3ccccc3)c(O)[nH]c2c1,scaled lipid accumulation score,[4],0.316
same,scaled lipid accumulation score,[5],0.522
same,scaled lipid accumulation score,[6],0.258
CN1CCN(CC(=O)N2c3ccccc3C(=O)Nc3cccnc32)CC1 [Pirenzepine dihydrochloride],scaled lipid accumulation score,,≤ 0
same,scaled lipid accumulation score,[3],≤ 0
Cc1scc2c1N(C(=O)CN1CCN(C)CC1)c1ccccc1NC2=O [Telenzepine hydrochloride],scaled lipid accumulation score,[3],0.084
"COC(=O)c1ccc2c(c1)NC(=O)/C2=C(\Nc1ccc(N(C)C(=O)CN2CCN(C)CC2)cc1)c1ccccc1 [Intedanib (BIBF 1120, Vargatef) (0.4 mM)]",scaled lipid accumulation score,[5],0.323
CN1CCN(CC(=O)N2c3ccccc3C(=O)Nc3cccnc32)CC1 [Pirenzepine 2HCl],scaled lipid accumulation score,library stock concentration: 5.7 mM,≤ -0.006
CN1CCN(CC(=O)N2c3ccccc3C(=O)Nc3cccnc32)CC1 [Pirenzepine hydrochloride],scaled lipid accumulation score,[7],≤ 0
same,scaled lipid accumulation score,[3],≤ 0
COC(=O)c1ccc2c(c1)NC(=O)C2=C(Nc1ccc(N(C)C(=O)CN2CCN(C)CC2)cc1)c1ccccc1 [Nintedanib (BIBF 1120)],scaled lipid accumulation score,[2],1.2 (active)
same,scaled lipid accumulation score,[3],1.33 (active)
